The values below come from PubChem BioAssay AID651965 (National Center for Advancing Translational Sciences (NCATS), 2013).

The whole screen tested about 340,000 compounds, of which about 6,400 (1.9%) were called active. Inconclusive results (about 4%) are left out. The entries come from a sample that favours actives as a whole. Unmarked numbers belong to inactive results. Calls come from the whole dose curve; as a rule, active = well fitted falling curve with a large enough effect; inconclusive = small, poorly fitted or top-dose-only effect; inactive = no such curve, though single readings can be large or run the other way.

Chain of ATP-dependent Clp protease proteolytic subunit (Bacillus subtilis (strain 168)) (P80244 whole entry, looked up): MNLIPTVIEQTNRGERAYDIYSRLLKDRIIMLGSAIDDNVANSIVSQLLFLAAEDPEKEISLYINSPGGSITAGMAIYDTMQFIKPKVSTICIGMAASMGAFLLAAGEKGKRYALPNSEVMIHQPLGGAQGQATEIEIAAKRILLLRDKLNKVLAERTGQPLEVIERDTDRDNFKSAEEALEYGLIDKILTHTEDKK

The target in the assay is ATP-dependent Clp protease proteolytic subunit (Bacillus subtilis (strain 168)) (UniProt P80244). Briefly: qHTS Assay for Activators of ClpP. Note: the source files actives as falling curves though it sought activators and does not explain the sign; nearly all actives have a fitted effect of over 65% in size. The conditions noted are these: purified B. subtilis ClpP, FRET peptide cleavage, 20 min; series mostly up to 57.5 µM; activity change, negative = active: at the top concentration. The source says:
The Clp protease proteolytic subunit (ClpP) is the core unit of the Clp complex belonging to the peptidase family S14 that hydrolyzes protein into small peptides in the presence of ATP and magnesium. It is ubiquitously expressed and is the major protease in bacteria. […] Unlike common antibiotics that simply interfere with the essential enzyme activity, ADEP binding activates the ClpP core in the absence of the regulatory Clp-ATPases leading to uncontrolled proteolysis and eventually cell death. Activators binding to the docking site on ClpP can also block formation of the ClpXP and ClpA/C-P holoenzyme complexes interfering with the normal biological functions of ClpP and thus have the potential to become new anti-microbials.
To identify activators of ClpP, a FRET based quenching reversal assay was developed using a purified B. subtilis ClpP and a decapeptide substrate (FRET-FV). The FRET-FV is tagged with a fluorescent molecule amino benzoic acid (donor) at the N-terminus and a nitrotyrosine quencher (acceptor) at the C-terminus. FRET-FV cleaves upon activation of ClpP with ADEP treatement and reverses the quenching effect of the nitrotyrosine causing an increase in fluorescence emission signal at 430nm. This assay was used to screen the Molecular Libraries Small Molecule Repository (MLSMR).
NIH Molecular Libraries Probe Production Centers Network [MLPCN]
NIH Chemical Genomics Center [NCGC]
Assay Submitter (PI): Michael Maurizi, National Cancer Institute
Two and a half microL/well of purified enzyme solution (final concentrations 10 microg/mL B. subtilis ClpP in 100 mM Tris/HCl pH8, 100 mM KCl, 0.05% low protease BSA, 2.5% glycerol, 0.01% Tween-20 buffer) was dispensed into 1536-well assay plates (Greiner, black solid, medium-binding plates) with Aurora Discovery BioRAPTR Flying Reagent Dispenser (FRD, Beckton-Dickenson). Compound solution (23 nL) was transferred to the assay plate using Kalypsys pin tool equipped with a 1536-pin tool. […] FRET signals at time 0 and after 20 min room temperature incubation were obtained using the PerkinElmer Envision plate reader with 320nm excitation and 430nm emission filters. Delta FRET value (Time 20 - Time 0) was calculated and normalized to the delta FRET value of positive control ADEP (5.8 microM final concentration) and negative control DMSO and no enzyme wells.
For `CCCCCNC(=O)C1C(=O)Nc2ccccc2C(=O)N1C(C)(C)C` (configuration not stated), the “activity change, negative = active” value was -9.04%.
On the same count and under the same terms, under `COc1ccc(Nc2cc(C(=O)NCCCN(C)c3ccccc3)c3ccccc3n2)c(OC)c1` stands -0.556%; under `Cc1cc(C)n2c(Nc3c(C)cccc3C)c(CCc3ccccc3)nc2n1`, -7.95%; under `COC(=O)c1ccc2nc(-c3cccc(Br)c3)c(Cc3ccc(OC)cc3C)n2c1`, -8.23%.
On the same count and under the same terms, under `C[C@@H]1CN([C@@H](C)CO)C(=O)CCCn2nncc2CO[C@H]1CN(C)Cc1ccc(C(F)(F)F)cc1` stands -0.773%; under `CC1=C(C(=O)N2CCOCC2)CC(CC(=O)NCc2cccs2)C(=O)N1CCCN1CCCC1=O` (configuration not stated), -0.996%; under `Cc1cc(C)n2nc(C(=O)OCC(=O)N(CCC#N)c3ccc(F)cc3)nc2n1`, -2.14%.
As for `Cn1c(=NC(=O)c2ccc3c(c2)OCCO3)sc2cc(S(C)(=O)=O)ccc21`, the Potency is 12.6 µM (active).
With `Cc1cc(C)c(C2C3=C(Nc4c2c(C)nn4-c2ccccn2)c2ccccc2C3=O)c(C)c1` (configuration not stated), the “activity change, negative = active” value is -1.74%.
Take `Cc1cc(C)c(S(=O)(=O)NN=C2c3ccccc3[C@H]3Cc4csc[n+]4[C@@H]23)c(C)c1`: the “activity change, negative = active” value is -2.39%.
For the molecule `CCc1c(-c2ccc(F)cc2)ncn1Cc1cccc(-c2ccccc2)c1`, the “activity change, negative = active” value is -16.7%.
Same read-out and setting: under `Cc1ccc([C@@H]2CC(=O)[C@@H]3CN(S(=O)(=O)c4ccc(C)cc4)[C@H](c4ccccc4F)C[C@@H]3N2S(=O)(=O)c2ccc(Cl)cc2)cc1` stands -0.217%.
Turning to `COc1cccc(C(NC(C)=O)c2nc(-c3ccccc3OC)cs2)c1` (configuration not stated), the “activity change, negative = active” value was -2.87%.
In the case of `Cc1cccc(C)c1NC(=O)C(c1cccc(F)c1)N1CCN(C)CC1` (configuration not stated), the “activity change, negative = active” value was -0.808%.
Still for that read-out and setting: for `CCOC(=O)c1c(C)c(C(=O)NCCc2ccc(S(N)(=O)=O)cc2)c(C)n1CC` the value was -24.6%.
For `COc1cc2ccc(C(C)=O)c(O)c2cc1OC`, the “activity change, negative = active” value was 3.45%.
On the same count and under the same terms, under `CC1(C)CC(=O)C2=C(C1)Nc1cc(C(=O)c3ccccc3)ccc1NC2c1ccccn1` (configuration not stated) stands -1.17%.
Turning to `COc1ccc(Cn2cccc(NC(=O)Nc3ccc(C#N)cc3)c2=O)cc1`, the Potency was 12.6 µM (active).
Regarding `Cc1cccc(CSc2nc3ccncc3n2Cc2ccc(C(=O)O)cc2)c1`, the “activity change, negative = active” value is -15.8%.
Regarding `CCOc1cc(-c2nc3cc(C)ccn3c2NCC2CCCO2)ccc1O` (configuration not stated), the Potency is 28.2 µM (active).
In the case of `CCOC(=O)c1ccc(COC(=O)c2cc(=O)[nH]c3ccccc23)o1`, the Potency is 15.8 µM (active).
As for `CN(C)c1ccc(CSc2ccccc2)cc1`, the Potency is 12.6 µM (active).
`CCc1nc2c(OCCOc3ccccc3)cccn2c1N(C)C(=O)c1ccc(OC)cc1`: the “activity change, negative = active” value is -0.66%.
As for `CCOC(=O)c1cc(C(C)C)sc1NC(=O)COC(=O)c1nccnc1N`, the Potency was 20 µM (active).
For `O=C(O)c1ccc(Cn2c(SCc3ccc(F)cc3)nc3ccncc32)cc1`, the “activity change, negative = active” value was -6.24%.
Turning to `CC(=O)Nc1cccc(C(=O)OCC(=O)c2ccc3c(c2)OCO3)c1`, the Potency was 12.6 µM (active).
For `CCOc1cc2[nH]c(=S)n(Cc3ccc(C(=O)NCCOC)cc3)c(=O)c2cc1OCC`, the “activity change, negative = active” value was 1.71%.
With `COc1cc(C=C(OC(C)=O)c2ccc3c(c2)OCO3)cc(OC)c1OC`, the “activity change, negative = active” value was -17.1%.
In the case of `Cc1ccc(-c2ccc(CCC(=O)O)n2-c2ccc(C(N)=O)cc2)cc1`, the “activity change, negative = active” value was -3.92%.
As for `Cc1cc(NC(=O)CCN2CCN(Cc3ccccc3)CC2)ccc1Br`, the “activity change, negative = active” value is -1.11%.
Take `CCOC(=O)C(Cc1ccc(N)cc1)N1C(=O)c2ccccc2C1=O` (configuration not stated): the “activity change, negative = active” value is 0.524%.
On to `O=C(Nc1ccc2nc(SCC(=O)N3CCCc4ccccc43)sc2c1)c1ccc(Cl)cc1`, for which the Potency is 10 µM (active).
On to `NNc1nc2c(Cl)cccc2s1`, for which the “activity change, negative = active” value was -9.24%.
`O=S1(=O)CC(N2CCC(Cc3ccccc3)CC2)CN1Cc1ccccc1` (configuration not stated): the “activity change, negative = active” value was -0.381%.
With `CC(=O)N1Cc2cc(C(=O)NCc3cccc(F)c3)nc(-c3cccc(C4=CCCCC4)c3)c2[C@H]1CCO`, the “activity change, negative = active” value is -5.83%.
As for `Cc1ccc(NC(=O)Cn2sc3ccccc3c2=O)cc1`, the “activity change, negative = active” value was -1.89%.
With `COc1cccc(C(O)c2ncc(-c3ccc4ccccc4c3)[nH]2)c1` (configuration not stated), the “activity change, negative = active” value is 5.1%.
On to `COc1ccc(C(O)C(O)(C(=O)OC(C)C)c2ccc(C)cc2)cc1` (configuration not stated), for which the “activity change, negative = active” value is -0.377%.
`CN1C[C@@H](CO)O[C@@H](n2cnc3c(N4CCN(CCO)CC4)ncnc32)C1`: the “activity change, negative = active” value is -1.83%.
Regarding `CCC(c1nc2ccccc2[nH]1)n1c(=O)c(-c2cccs2)nc2ccccc21` (configuration not stated), the “activity change, negative = active” value was 3.79%.
For the molecule `CC1(C(=O)Nc2cccc3c2CCCC3)CCN1C(=O)CCc1ccc(Cl)cc1Cl` (configuration not stated), the “activity change, negative = active” value was 2.56%.
As to `COCCn1nnnc1C(c1ccccc1Cl)N1CCN(c2ccccc2OC)CC1` (configuration not stated), the “activity change, negative = active” value is 16.9%.
Take `COc1ccc(NC(=O)c2sc(=O)n(Cc3ccc(S(=O)(=O)N(C)C)cc3)c2C)cc1`: the “activity change, negative = active” value is 0.336%.
As to `O=C(c1cc(C(=O)N2CCN(c3ccc(F)cc3)CC2)cc([N+](=O)[O-])c1)N1CCN(c2ccc(F)cc2)CC1`, the “activity change, negative = active” value was -2.08%.
With `CC1(C(=O)NS(=O)(=O)c2ccccc2Cl)CCN1C(=O)c1cccc(F)c1` (configuration not stated), the “activity change, negative = active” value was -2.25%.
In the case of `CCc1nc2ccc(C(=O)Nc3cc(-c4ccccc4)ccc3OC)cn2c1N(CC)CC(=O)N(C)C`, the “activity change, negative = active” value was 4.3%.
On the same count and under the same terms, under `COC(=O)c1sccc1NC(=O)CCC1CCCC1` stands -1.1%.
